Screening data from PubChem BioAssay.
Pf growth 48h – inhibits P. falciparum growth in the first generation, 48 h | Potency, µM (series often up to 28.7 µM), most hits filed as inhibitors | 310,000 compounds, 5.9% hits | AID 504832 | P. falciparum luciferase growth in erythrocytes, 48 h
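Firefly luciferase activity from engineered P. falciparum reports growth; inhibitors lower the luminescent signal. Cultures contained 2% hematocrit erythrocytes at 0.1% final parasitemia.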
SARS PLP yeast – SARS-CoV PLP inhibition in yeast. 330,000 compounds, 0.19% hits. Potency, µM (series often up to 32.9 µM), usual class: activators. AID 485353. S. cerevisiae expressing SARS-CoV PLpro, growth rescue; calls by dose curve; further: nearly all actives have a fitted effect of over 55% in size
HCMV antiviral – inhibitors of human cytomegalovirus | activity change, negative = inhibition, % at 57.5 µM | 410,000 compounds, 4.5% hits | HFF cells, HCMV-luciferase reporter, 72 h; hits give low values; in the data active means activity change below about -60%; inconclusive means no clear call, values can overlap the other calls; inactive means above about -39%
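Steps: HFFs plated, 16 h 37C; compounds added; HCMV-luciferase added to MOI 1 PFU/cell; 72 h 37C; OneGlo reagent, 5 min room temperature; luminescence read, normalized to controls.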
Pf growth 96h – P. falciparum growth inhibition at 96 hours. P. falciparum luciferase reporter growth, 96 h. 320,000 compounds, 6.9% hits. Potency, µM (doses to about 28.7 µM), hits mostly inhibitors
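Luminescence readout: decreased luciferase signal marks inhibited growth of reporter-expressing P. falciparum in infected red cells (2% hematocrit, 0.05% parasitemia final), exposed to compound two generations (96 h, 37 C, 5% CO2).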
Sm TGR block – inhibitors of Schistosoma mansoni thioredoxin glutathione reductase | AID 485364 | Potency, µM (series often up to 114 µM), actives largely listed as inhibitors | Q962Y6 | 360,000 compounds, 3% hits | purified TGR, DTNB reduction, TNB absorbance 405 nm; further: nearly all actives have a fitted effect of over 60% in size
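TGR 20 nM + NADPH 100 uM (dispensed conc.), cpd preinc 15 min RT; start with NADPH (500 uM addition) then DTNB (15 mM addition). Kinetic TNB absorbance, 405 nm filter. Four-parameter Hill fit across titration.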
HCV inh – HCV inhibition; Huh7.5.1 HCVcc-Cre infection, luciferase reporter, 44 h; AID 651820; Potency, µM (series often up to 41.8 µM), actives largely listed as inhibitors; 340,000 compounds, 3.4% hits
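After 44 h co-culture of compound, cells and HCVcc-Cre (~0.5 moi), substrate is added for 15 min at room temperature and luciferase measured over 15 sec. Cells were seeded at 1,000/well and pre-cultured 4 h.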
Of the large screens only hits and unclear results are named; the others gave an inactive call; ! = not active in a repeat. Rows were chosen to be rich in hits. Some 15% of all compounds tested hit in one or more screens of this group. Unless noted, the call rests on the fitted dose curve; in most records, active means well fitted curve in the direction sought with a large enough effect; inconclusive means small, poorly fitted or top-dose-only effect, or another doubt; inactive means no such curve, though single readings can be large; an effect the other way counts as inactive or inconclusive.

Cc1ccc2[nH]cc(S(=O)(=O)c3ccc(F)cc3)c(=O)c2c1	none
O=C(c1cc(-c2ccc(Br)cc2)nc2ccccc12)N1CCC1	Pf growth 48h 3.3µM, Pf growth 96h 4.1µM, HCV inh inconclusive
CCOCc1c(C(=O)N2CCN(CCOc3ccc(Cl)cc3)CC2)oc2ccccc12	Pf growth 48h inconclusive, HCV inh 5.6µM
Cc1ccc(C(=O)C=Cc2cccc(C)c2)cc1	none (no result: Pf growth 48h, SARS PLP yeast, Pf growth 96h, Sm TGR block)
CCCN1CCC(=O)N([C@H](CSc2ccccc2)c2ccccc2)CC1	Pf growth 48h inconclusive, HCMV antiviral -102, Pf growth 96h inconclusive, Sm TGR block 40µM
COc1ccccc1C(=O)Nc1nnc(-c2ccc3c(c2)CCCC3)o1	HCMV antiviral -76 (no result: Pf growth 48h)
C=CCN(CC(O)c1cccc([N+](=O)[O-])c1)C(C)CCc1ccccc1 (stereo unspecified)	Pf growth 48h 1.5µM, Pf growth 96h inconclusive
Cc1c(O)c(CN2CCCC2)cc2c1oc(=O)c1ccccc12	Pf growth 48h 1.47µM, Sm TGR block 50.1µM, HCV inh inconclusive
COCc1c(C(=O)N2CCN(Cc3nc4ccccc4s3)CC2)oc2ccccc12	none
CC(N)C(=O)NC1C2C(=C(O)CC(O)C2O)C(=O)OC1(C)C(Cl)Cl (stereo unspecified)	HCMV antiviral -76, HCV inh inconclusive (no result: Pf growth 48h, SARS PLP yeast, Pf growth 96h, Sm TGR block)
Cc1ccc(NC(=O)CC(C)S(=O)(=O)c2ccc3c(c2)NC(=O)CO3)cc1Cl (stereo unspecified)	none (no result: Pf growth 48h, SARS PLP yeast, Pf growth 96h, HCV inh)
CCOC(=O)CSc1nnc(Cn2c(=O)sc3ccccc32)n1-c1ccccc1C	Pf growth 96h 14.7µM
CCCCNc1c(-c2ccc(SC3CCCCC3)c(OC)c2)nc2ccc(C)cn12	HCMV antiviral -71!, HCV inh inconclusive (no result: Pf growth 48h, Pf growth 96h, Sm TGR block)
COc1ccc2nc(Nc3nc(CSc4nnnn4-c4ccccc4)cc(=O)[nH]3)nc(C)c2c1	Pf growth 96h inconclusive, HCV inh inconclusive (no result: Pf growth 48h)
Cc1nc2ccc(NC(=O)c3ccc(Cl)c(S(=O)(=O)N(C)c4ccccc4)c3)cc2s1	HCMV antiviral -101, Pf growth 96h inconclusive, HCV inh inconclusive
COc1ccccc1Cc1c(-c2ccccc2)nc2c3ccccc3ccn12	none (no result: Pf growth 48h, SARS PLP yeast, Pf growth 96h, Sm TGR block, HCV inh)
CC(NC(=S)Nc1cccc(C(F)(F)F)c1)C(C)(C)C (stereo unspecified)	Pf growth 48h inconclusive, HCMV antiviral inconclusive, Pf growth 96h 13µM, HCV inh inconclusive
O=C(COc1cccc2ccccc12)N/N=C/C=C/c1ccccc1	HCMV antiviral -62.0
CCOC(=O)c1ccc(NC(=O)C2CCN(S(=O)(=O)Cc3ccccc3)CC2)cc1	none (no result: Pf growth 48h, SARS PLP yeast, Pf growth 96h, HCV inh)
c1coc(-c2nc(-c3ccco3)c(-c3ccco3)nc2-c2ccco2)c1	Sm TGR block 0.708µM
CN(C)c1ccc(-c2nn3c(-c4ccccc4Cl)nnc3s2)cc1	Pf growth 48h inconclusive, HCMV antiviral -74.3, HCV inh inconclusive (no result: Pf growth 96h)
CN(CCN1CCOCC1)C(=O)c1cc(COc2ccc(F)c(F)c2)on1	none
CCCN1C(=O)C[C@H](S(=O)(=O)c2ccccc2)[C@H]1c1ccccc1OC	none (no result: Pf growth 48h, SARS PLP yeast, Pf growth 96h, Sm TGR block, HCV inh)
Cc1cc(C)cc(N2CC(C(=O)OCC(=O)Nc3cc(C)on3)CC2=O)c1 (stereo unspecified)	Pf growth 96h inconclusive
COc1ccc(NC(=O)C2CCN(S(C)(=O)=O)CC2)cc1	none (no result: Pf growth 96h)
COc1ccc(CNC(=O)C[C@@H]2C=C[C@@H](NS(=O)(=O)c3cccc(OC)c3)[C@@H](CO)O2)cc1	none (no result: Pf growth 48h, SARS PLP yeast, Pf growth 96h, Sm TGR block, HCV inh)
CCCC(=O)NC(c1ccc(Cl)cc1Cl)c1ccc2cccnc2c1O (stereo unspecified)	Pf growth 48h inconclusive, SARS PLP yeast inconclusive, HCMV antiviral -105, HCV inh inconclusive
O=C(Nc1nc(-c2ccccn2)cs1)c1ncc(Cl)c(Cl)c1Cl	Pf growth 48h inconclusive, Pf growth 96h 13µM (no result: SARS PLP yeast)
CCCCC[n+]1ccn(C2=C([O-])c3ccccc3C(=O)/C2=N\S(=O)(=O)c2ccc(Br)cc2)c1	Pf growth 48h 1.85µM, Pf growth 96h inconclusive, HCV inh inconclusive
COc1ccc(/C=N/NC(=O)COc2ccccc2-c2ccccc2)cc1	Pf growth 48h inconclusive, HCMV antiviral -68.4, Pf growth 96h inconclusive, HCV inh 5.62µM
CC(C)(C)N1C(=O)[C@H]2[C@@H](c3ccc(Br)cc3)N3C(=O)N(c4cccc(Cl)c4)C(=O)[C@@]3(Cc3ccccc3)[C@H]2C1=O	Pf growth 48h 3.3µM, Pf growth 96h 4.7µM
CCOc1ccc(CNC(=O)Cc2ccc(NC(=O)N3CCSc4ncccc43)cc2)cc1	none (no result: Pf growth 48h, SARS PLP yeast, Pf growth 96h, HCV inh)
CCOC(=O)c1c(C)[nH]c(CCC(=O)Nc2ccccc2OCC)c1C	HCMV antiviral inconclusive (no result: Pf growth 48h, SARS PLP yeast, Pf growth 96h, HCV inh)
Cc1cc(Br)ccc1NC(=O)C(Cc1ccccc1)NS(=O)(=O)c1ccc(Br)s1 (stereo unspecified)	HCMV antiviral -103.8 (no result: Pf growth 48h, SARS PLP yeast, Pf growth 96h, HCV inh)
O=C1NC(=O)N(c2ccccc2F)C(=O)/C1=C/c1ccc(Oc2ccc([N+](=O)[O-])cn2)cc1	Sm TGR block 20µM
CCC(C(=O)Nc1cc(C(F)(F)F)ccc1Cl)n1nc(C)c2sc3ccccc3c2c1=O (stereo unspecified)	none (no result: Pf growth 48h, SARS PLP yeast, Pf growth 96h, HCV inh)
COc1cccc(CSc2nnc(-c3ccco3)n2C)c1	Pf growth 48h inconclusive, Sm TGR block 40µM
CCCCC1(C)OC(=O)C(=Cc2ccc(N(C)C)cc2)C(=O)O1 (stereo unspecified)	Sm TGR block inconclusive
Cc1ccc(SC[C@H](c2ccccc2)N2CCN(CCc3ccccc3)CCC2=O)cc1	Pf growth 48h inconclusive, Pf growth 96h inconclusive, Sm TGR block inconclusive
COc1cc(C=O)c(Br)cc1OCC(=O)NCCc1ccccc1	HCMV antiviral inconclusive
COc1ccc(-c2nnc(Nc3ccc(OC)c(C(=O)N4CCCCC4)c3)c3ccccc23)cc1	Pf growth 48h 5.2µM, Pf growth 96h inconclusive, HCV inh inconclusive
CCC1CSC(Nc2ccc(C(=O)/C=C/c3ccc(Oc4ccccc4)cc3)cc2)=N1 (stereo unspecified)	Pf growth 48h 10.4µM, Pf growth 96h 6.57µM, HCV inh inconclusive
CCc1ccc(-n2c(O)c(C=NCCN(CC)CC)c(=O)[nH]c2=O)cc1	Sm TGR block 22µM
COc1cc(C(=O)NCc2nnc(SCC(=O)NC3CCCC3)o2)cc(OC)c1OC	Pf growth 96h 8.28µM
CCOC(=O)/C(N=Nc1c(C)n(C)n(-c2ccccc2)c1=O)=C(/O)c1ccccc1	none
COc1ccc(OC)c(N/C=C/C(=O)c2ccccc2)c1	Pf growth 48h inconclusive, HCMV antiviral -78, Pf growth 96h inconclusive
Cc1ccccc1CSc1nnc2ccc(-c3ccncc3)nn12	Pf growth 48h inconclusive, Pf growth 96h inconclusive
O=C(Nc1nc(-c2cc(Cl)sc2Cl)cs1)c1ccccc1	Pf growth 96h inconclusive, HCV inh 11µM (no result: Pf growth 48h)
CCOC(=O)c1cnc2c(C(=O)OC)cccc2c1NCc1ccco1	Pf growth 48h inconclusive, Sm TGR block inconclusive (no result: Pf growth 96h)
O=C(COC(=O)CCNS(=O)(=O)c1ccc(Cl)cc1)Nc1ccccc1OC(F)F	none
Cc1ccc(C(=O)N2CCN(c3ccccc3)CC2)cc1NC(=O)c1ccco1	none (no result: HCMV antiviral)
Cc1c(NC(=O)C(C)C)cccc1-c1nc2ncccc2o1	SARS PLP yeast inconclusive, Pf growth 96h 9.28µM
CC(NC(=O)C(NC(=O)OCc1ccccc1)C(C)O)C(=O)OCc1ccccc1 (stereo unspecified)	none (no result: Pf growth 48h, SARS PLP yeast, Pf growth 96h, Sm TGR block, HCV inh)
